9 compounds from PubChem BioAssay (Tox21) can be followed below.

Experiment [1] in a line: qHTS assay for small molecules that induce genotoxicity in human embryonic kidney cells expressing luciferase-tagged ATAD5 (AID 651632). Note: nearly all actives have a fitted effect of over 15% in size. Note: potency is the fitted concentration of half-maximal effect. The gist of the method: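 Genotoxicity read-out via ATAD5-luciferase: HEK293T cells, 16 hr compound incubation at 37C, Amplite detection.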
Experiment [2] can be described thus: qHTS assay for small molecule agonists of the p53 signaling pathway - cell viability (AID 651633; calls by dose curve; note: potency is the fitted concentration of half-maximal effect; nearly all actives have a fitted effect of over 30% in size). The gist of the method:
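p53RE-bla cells were treated with compound for 16 hours at 37 C. Cytotoxicity was then measured as CellTiter-Glo luminescence after 30 min at room temperature.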
On the technique in general: Quantitative high-throughput screening tests each substance at several concentrations.

Experiment [3] is described as follows: qHTS assay for small molecule disruptors of the mitochondrial membrane potential - cell viability (AID 720634; calls by dose curve; note: nearly all actives have a fitted effect of over 20% in size; note: potency is the fitted concentration of half-maximal effect). The gist of the method:
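Human hepatoma HepG2 cells were treated for 1 hr with test chemicals, then given m-MPI dye and CellTiter-Glo. Cell viability reflects luminescence proportional to cellular ATP.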

Experiment [4] is described as follows: qHTS assay to test for compound auto fluorescence at 590 nm (red) in HepG2 cells (AID 720674). The gist of the method:
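HepG2 cells, 2,000 per well in MEM with 10% FBS, attached overnight at 37 C, then got 23 nL compound or DMSO. After 1 hr at 37 C, 5% CO2, red fluorescence was read at 540/590 nm against Rose Bengal sodium as reference.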

Experiment [5] is described as follows: qHTS assay to test for compound auto fluorescence at 535 nm (green) in HepG2 cells (AID 720675).
Experiment [6] is described as follows: qHTS assay to test for compound auto fluorescence at 460 nm (blue) in HEK293 cells (AID 720678). The gist of the method: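 Blue-channel (Ex/Em 405/460 nm) intensity measured in HEK293 cultures after overnight compound exposure at 37C; signal expressed relative to triamterene. Cells plated 2,000 per well in 10% dialyzed FBS medium and allowed 4-5 hr to attach.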

A short description of experiment [7]: qHTS assay to test for compound auto fluorescence at 590 nm (red) in HEK293 cells (AID 720679). The gist of the method: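 Red-channel autofluorescence (Ex/Em 540/590 nm; Rose Bengal sodium reference) was measured after overnight 37C, 5% CO2 exposure of attached HEK293 cells, 2,000 per well in medium with 10% dialyzed FBS.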
Experiment [8] in a line: qHTS assay to test for compound auto fluorescence at 535 nm (green) in HEK293 cells (AID 720680).
Experiment [9] can be described thus: qHTS assay to test for compound auto fluorescence at 535 nm (green) in HEK293 cell free culture (AID 720682). The gist of the method: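 No cells present: wells hold DMEM supplemented with 10% FBS, into which compound or vehicle is pinned. Green emission is then recorded (485 nm excitation, 535 nm emission) and scaled to fluorescein.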
Experiment [10] can be described thus: qHTS assay to test for compound auto fluorescence at 590 nm (red) in HEK293 cell free culture (AID 720683). The gist of the method: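 Cell-free wells of DMEM with 10% FBS received compound, and intrinsic fluorescence was read at excitation/emission 540/590 nm. Values expressed as equivalence to Rose Bengal sodium.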
Experiment [11] in a line: qHTS assay to test for compound auto fluorescence at 590 nm (red) in HepG2 cell free culture (AID 720684). The gist of the method:
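Compounds are added to culture medium (MEM, 10% FBS) lacking cells, then fluorescence is read at excitation 540 nm, emission 590 nm, with Rose Bengal sodium as the equivalency standard.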

A short description of experiment [12]: qHTS assay to test for compound auto fluorescence at 460 nm (blue) in HepG2 cell free culture (AID 720685). The gist of the method:
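Compound (23 nL) or DMSO pinned into cell-free MEM with 10% FBS; blue fluorescence read at 405/460 nm excitation/emission, expressed as auto-fluorescence equivalency to triamterene.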

The nature of experiment [13]: qHTS assay to test for compound auto fluorescence at 535 nm (green) in HepG2 cell free culture (AID 720686).
The nature of experiment [14]: qHTS assay to test for compound auto fluorescence at 460 nm (blue) in HepG2 cells (AID 720687). The gist of the method:
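HepG2 cells in MEM with 10% FBS, attached overnight at 37 C, were exposed to compound or DMSO for 1 hr at 37 C, 5% CO2. Blue fluorescence was read at 405/460 nm, with triamterene as reference fluorophore.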

The nature of experiment [15]: qHTS assay for small molecules that induce genotoxicity in human embryonic kidney cells expressing luciferase-tagged ATAD5 - cell viability (AID 651634; calls by dose curve; note: nearly all actives have a fitted effect of over 25% in size; note: potency is the fitted concentration of half-maximal effect). The gist of the method:
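Live-cell protease activity (CellTiter-Fluor, fluorescence) indicates viability. HEK293T cells with luciferase-tagged ATAD5; 15.5 hr compound treatment at 37C.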

Experiment [16] is described as follows: qHTS assay for small molecule disruptors of the mitochondrial membrane potential (AID 720635). Note: potency is the fitted concentration of half-maximal effect. The gist of the method: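 HepG2 cells exposed to compound 1 hr at 37C, then Mito-MPS dye 30 min. Ratio read of aggregate (540/590 nm) versus monomer (490/535 nm) fluorescence.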
Experiment [17] can be described thus: qHTS assay to test for compound auto fluorescence at 460 nm (blue) in HEK293 cell free culture (AID 720681). The gist of the method: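 Compounds were added to cell-free DMEM with 10% FBS and fluorescence read directly. The blue channel used 405 nm excitation and 460 nm emission, with triamterene as the reference fluorophore.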
Experiment [18] concerns the target Glucocorticoid receptor (Homo sapiens) (UniProt P04150). The experiment is described as follows: qHTS assay to identify small molecule antagonists of the glucocorticoid receptor (GR) signaling pathway (AID 720692; active = well fitted inhibition curve with a large enough effect in the signal ratio in the repeat runs, not every such curve was filed as active; the % refers to the signal ratio; note: potency is the fitted concentration of half-maximal effect). The gist of the method: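 Fluorescence from cleaved LiveBLAzer B/G FRET substrate reports GRE-driven beta-lactamase in HeLa cells; compounds are tested against 5 nM dexamethasone (final) over 18 h at 37 C, substrate incubation 2 h at room temperature.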

For experiment [19] the target is unchanged. Description: qHTS assay to identify small molecule agonists of the glucocorticoid receptor (GR) signaling pathway (AID 720691; active = well fitted activation curve with a large enough effect in the signal ratio in the repeat runs, not every such curve was filed as active; the % refers to the signal ratio). The gist of the method:
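Beta-lactamase reporter activity, read as fluorescence intensity, was measured in GR-bla HeLa cells exposed to compounds for 18 h at 37 C and then loaded with LiveBLAzer B/G FRET substrate for 2 h at room temperature.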

“And” between values parts separate entries of the source, which are not always exact repeats. Equal entries are not always repeated. Values without a mark were called inactive. Records with an inconclusive call do not appear. The source made the active and inactive calls. Unless noted, calls come from the whole dose curve; as a rule, active = well fitted curve in the direction sought with a large enough effect in the repeat runs; inconclusive = weak or mixed curves; inactive = no such curve, though single readings can be large; an effect the other way counts as inactive or inconclusive.

Chain of Glucocorticoid receptor (Homo sapiens) (P04150 whole entry, looked up): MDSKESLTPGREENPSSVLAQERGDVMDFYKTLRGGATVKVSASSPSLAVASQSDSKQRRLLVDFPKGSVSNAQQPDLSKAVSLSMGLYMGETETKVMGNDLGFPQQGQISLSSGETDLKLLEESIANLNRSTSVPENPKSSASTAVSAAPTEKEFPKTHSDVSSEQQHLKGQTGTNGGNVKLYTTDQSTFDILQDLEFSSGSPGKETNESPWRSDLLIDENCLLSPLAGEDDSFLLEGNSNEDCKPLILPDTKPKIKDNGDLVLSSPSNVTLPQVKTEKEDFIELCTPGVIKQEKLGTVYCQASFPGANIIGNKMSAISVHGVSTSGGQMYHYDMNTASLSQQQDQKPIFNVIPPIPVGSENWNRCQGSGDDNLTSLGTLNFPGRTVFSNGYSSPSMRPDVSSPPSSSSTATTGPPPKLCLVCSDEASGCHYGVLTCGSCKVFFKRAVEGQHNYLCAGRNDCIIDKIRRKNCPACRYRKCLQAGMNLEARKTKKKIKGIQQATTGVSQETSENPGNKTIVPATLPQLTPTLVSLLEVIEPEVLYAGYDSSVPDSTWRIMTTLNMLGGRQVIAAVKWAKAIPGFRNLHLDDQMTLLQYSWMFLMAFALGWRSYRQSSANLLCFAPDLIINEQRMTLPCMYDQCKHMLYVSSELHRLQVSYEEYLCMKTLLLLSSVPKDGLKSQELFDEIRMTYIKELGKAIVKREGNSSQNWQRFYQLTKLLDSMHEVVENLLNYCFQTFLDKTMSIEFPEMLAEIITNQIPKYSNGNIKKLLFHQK

Take `CCCCCCCCCCCCCCC(Br)C(=O)O` (configuration not stated): the Potency entry in [1], in experiment [3], in [6], in experiment [12] and in experiment [14] was “inactive” each time. Besides, the Potency in [2] was 54.5 µM (active). Further, the outcome in [4], in [5], in [7], in [8], in [9] and in [10] was inactive. In addition, the compound was called inactive in experiment [11] and in experiment [13].

On to `Clc1ccc(C(c2ccc(Cl)cc2)C(Cl)(Cl)Cl)cc1`, for which the Potency result in experiment [1], in [15], in experiment [3], in experiment [6], in experiment [17] and in experiment [14] was “inactive” throughout. The Potency is 21.1 µM (active) and 19.5 µM (active) and 15.4 µM (active) in experiment [16]; 43.6 µM (active) in experiment [18]. The outcome in experiment [4], in experiment [5], in experiment [7], in experiment [8], in experiment [9] and in [10] was inactive. In addition, the result in experiment [11] and in [13] was inactive.

On to `Cc1cc(SCc2sc(-c3ccc(C(F)(F)F)c(F)c3)nc2C)ccc1OCC(=O)O`, for which the Potency entry in experiment [1], in experiment [6], in experiment [17], in experiment [12] and in experiment [14] was “inactive” in each case. The Potency in [2] is 48.6 µM (active). The compound was called inactive in experiment [4], in experiment [5], in experiment [7], in experiment [8], in [9] and in experiment [10]. Moreover, the outcome in experiment [11] and in experiment [13] was inactive.

Consider `CC1(C)CC/C(=C/c2ccc(Cl)cc2)C1(O)Cn1cncn1` (configuration not stated), for which the Potency result in experiment [1], in experiment [15], in experiment [3], in experiment [6], in [14] and in experiment [19] was “inactive” each time. For the same compound, the call in experiment [4], in experiment [5], in experiment [7], in experiment [8], in experiment [9] and in [10] was inactive. Moreover, the compound was called inactive in experiment [11] and in experiment [13].

For `C[C@]12CC[C@H]3[C@@H](CCC4=CC(=O)CC[C@@]43C)[C@@H]1CC[C@@H]2O`, the Potency result in experiment [1], in [15], in [3], in experiment [6], in experiment [17] and in [12] was “inactive” in each case. Further, the Potency entry in experiment [14] and in [19] was “inactive” each time. Moreover, the compound was classed as inactive in [4], in experiment [5], in [7], in experiment [8], in [10] and in [11]. In addition, the result in [13] was inactive. Besides, the Potency in experiment [18] was 2.44 µM (active).

As for `Nc1ccc(Cc2ccc(N)c(Cl)c2)cc1Cl`, the Potency result in experiment [1], in [15], in [6], in experiment [17], in [12] and in [14] was “inactive” each time. Besides, the Potency result in experiment [19] was “inactive”. Besides, the Potency in experiment [16] was 59.1 µM (active); in experiment [18] it was 42.2 µM (active). For the same compound, the outcome in experiment [4], in experiment [5], in experiment [7], in experiment [8], in experiment [9] and in experiment [10] was inactive. For the same compound, the compound was called inactive in experiment [11] and in experiment [13].

Turning to `Clc1ccc(COC(Cn2ccnc2)c2ccc(Cl)cc2Cl)cc1` (configuration not stated), the Potency result in experiment [1], in experiment [6], in experiment [17], in experiment [12] and in experiment [14] was “inactive” each time. The Potency in [15] is 26.6 µM (active); in experiment [3], 26.6 µM (active); in [16] it was 18.8 µM (active) and 45.3 µM (active) and 54.3 µM (active). For the same compound, the result in [4], in [5], in [7], in experiment [8], in [10] and in [11] was inactive. In addition, the compound was classed as inactive in experiment [13].

For `Cc1cc(N=Nc2ccccc2C)ccc1N`, the Potency is 6.11 µM (active) and 6.86 µM (active) in experiment [1]; 48.6 µM (active) in experiment [15]; 19.3 µM (active) and 15.4 µM (active) in experiment [3]; 15.4 µM (active) and 30.6 µM (active) in experiment [16]. Moreover, the compound was classed as inactive in experiment [4], in experiment [5], in [7], in experiment [8], in [10] and in [11]. Further, in experiment [13], the outcome was inactive. Further, the Potency result in experiment [6], in experiment [17], in experiment [12], in experiment [14] and in [19] was “inactive” throughout.

`COc1ccc(OC)c(CC(C)N)c1` (configuration not stated): the Potency result in experiment [1], in [15], in experiment [3], in experiment [16], in [17] and in [12] was “inactive” throughout. Also, the Potency entry in experiment [14] is “inactive”. Besides, the result in experiment [4], in [5], in experiment [7], in experiment [8], in experiment [9] and in experiment [10] was inactive. In addition, the result in [11] and in experiment [13] was inactive.
